Data on seven molecules can be found in PubChem BioAssay (NCI).

The panel holds about 83,000 compounds, 20% with a hit somewhere; the sample as a whole holds those more often.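 Step 1: grow cells in 96-well plates. Step 2: add test compound at a single concentration. Step 3: incubate 48 h. Step 4: record percent growth.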 A number with no mark means an inactive call. Activity calls are given as the source filed them. The calls were made as follows: active = growth percent below 10; inactive = the rest.

Among the test systems are HCT-15 colon; HT29 colon; SNB-75 CNS; SNB-19 CNS; U251 CNS; PC-3 prostate; SK-MEL-5 melanoma; UACC-62 melanoma; LOX IMVI melanoma; SK-MEL-28 melanoma; SK-MEL-2 melanoma; EKVX NSCLC; SN12C renal; UO-31 renal; TK-10 renal; ACHN renal; CAKI-1 renal; A498 renal; CCRF-CEM leukemia; MOLT-4 leukemia.
Assay in all cases: NCI-60 one-dose screen, 48 h (100 = growth as untreated, 0 = no growth, -100 = all killed)
Settings in all cases: 10 µM unless noted

Consider `O=C(COc1cccc(/C=C2\Oc3ccc4ccccc4c3C2=O)c1)c1ccc([N+](=O)[O-])cc1`, for which the growth is 89.5% in the assay with HCT-15 colon; 96.5% in the assay on HT29 colon; 81.4% with SNB-75 CNS; 100% in the assay with SNB-19 CNS; 94.5% in the assay on U251 CNS; 75.6% in the assay on PC-3 prostate. Further, the growth in the assay with SK-MEL-5 melanoma is 87.2%; with UACC-62 melanoma it was 81.1%; with LOX IMVI melanoma, -30.3% (active); in the assay on SK-MEL-28 melanoma, 124%; in the assay with SK-MEL-2 melanoma, 44.3%; in the assay with EKVX NSCLC, 85.4%. In addition, the growth with SN12C renal was 98.2%; in the assay on UO-31 renal, -41.6% (active); in the assay on TK-10 renal it was 99.9%; in the assay with ACHN renal, 98.4%; in the assay on CAKI-1 renal, 69.3%; in the assay on A498 renal, 108%. In addition, the growth was 35.7% in the assay on CCRF-CEM leukemia and 32% in the assay on MOLT-4 leukemia.
`O=c1c2c(=NCCCN3CCCC3)cc3c(=O)n(CCCN4CCCC4)c(=O)c4c(NCCCN5CCCC5)cc(c(O)n1CCCN1CCCC1)c2c4-3`: the growth in the assay with HCT-15 colon was 12.9%; in the assay with HT29 colon, -7.75% (active); with SNB-75 CNS, -83.1% (active); with SNB-19 CNS, 7.13% (active); with U251 CNS, 1.98% (active); in the assay with PC-3 prostate it was 11.7%. For the same molecule, the growth with SK-MEL-5 melanoma was -66% (active); in the assay with UACC-62 melanoma, -52.2% (active); with LOX IMVI melanoma, -7.8% (active); in the assay with SK-MEL-28 melanoma it was -42.3% (active); in the assay on SK-MEL-2 melanoma it was 1.12% (active); in the assay with EKVX NSCLC it was -17.2% (active). The growth with SN12C renal is 10.3%; in the assay on UO-31 renal, -34.9% (active); in the assay on TK-10 renal, 13.1%; with ACHN renal, -31.2% (active); in the assay with CAKI-1 renal, 14.4%; in the assay on CCRF-CEM leukemia, 10.1%. For the same molecule, the growth with MOLT-4 leukemia is 16.5%.
With `O=C(O)CNC(=O)C1(N2C(=O)c3ccccc3C2=O)CCCC1`, the growth was 106% with HCT-15 colon; 105% with HT29 colon; 88.2% in the assay on SNB-75 CNS; 99% in the assay on SNB-19 CNS; 107% with U251 CNS; 104% in the assay with PC-3 prostate. In addition, the growth in the assay on SK-MEL-5 melanoma was 100%; in the assay with UACC-62 melanoma, 94.5%; in the assay on LOX IMVI melanoma, 97.2%; in the assay on SK-MEL-28 melanoma, 104%; in the assay on SK-MEL-2 melanoma, 101%; in the assay with EKVX NSCLC, 104%. Also, the growth was 99% in the assay with SN12C renal; 94.1% in the assay with UO-31 renal; 99.6% in the assay with TK-10 renal; 108% in the assay with ACHN renal; 98.5% with CAKI-1 renal; 100% in the assay with A498 renal. For the same molecule, the growth was 88.8% in the assay on CCRF-CEM leukemia and 101% with MOLT-4 leukemia.
On to `C=CCNC(=O)/C(=C/c1cccc([N+](=O)[O-])c1)NC(=O)c1ccccc1`, for which the growth was 87.5% with HCT-15 colon; 113% in the assay with HT29 colon; 87.5% in the assay with SNB-75 CNS; 91.2% in the assay on SNB-19 CNS; 96.8% in the assay on U251 CNS; 94.7% in the assay with PC-3 prostate. Besides, the growth in the assay with SK-MEL-5 melanoma is 97.9%; in the assay on UACC-62 melanoma it was 95.3%; in the assay with LOX IMVI melanoma it was 93.4%; with SK-MEL-28 melanoma, 119%; in the assay with SK-MEL-2 melanoma, 18.9%; in the assay with EKVX NSCLC, 108%. Further, the growth was 103% in the assay on SN12C renal; 90% in the assay with UO-31 renal; 101% in the assay on TK-10 renal; 94% in the assay with ACHN renal; 90.6% in the assay on CAKI-1 renal; 130% in the assay on A498 renal. For the same molecule, the growth with CCRF-CEM leukemia is 90.6%; with MOLT-4 leukemia, 101%.
On to `Nc1ccccc1-c1ccn[nH]1`, for which the growth with HCT-15 colon was 85.2%; in the assay on HT29 colon, 106%; with SNB-75 CNS, 61.9%; in the assay on SNB-19 CNS, 97.4%; in the assay on U251 CNS, 96.7%; in the assay on PC-3 prostate it was 79.1%. For the same molecule, the growth is 96.6% in the assay with SK-MEL-5 melanoma; 48.4% with UACC-62 melanoma; 68.6% in the assay with LOX IMVI melanoma; 110% in the assay with SK-MEL-28 melanoma; 83.5% in the assay with SK-MEL-2 melanoma; 87% with EKVX NSCLC. For the same molecule, the growth is 87.9% in the assay on SN12C renal; 50.9% with UO-31 renal; 119% in the assay on TK-10 renal; 70.5% with ACHN renal; 68.4% in the assay on CAKI-1 renal; 103% with A498 renal. The growth was 97.4% in the assay with CCRF-CEM leukemia and 98.7% in the assay with MOLT-4 leukemia.
For `Cn1cnc([N+](=O)[O-])c1Sc1nc(N)nc2nc[nH]c12`, the growth in the assay with HCT-15 colon was 50.3%; in the assay on HT29 colon, 47.2%; in the assay on SNB-75 CNS it was 31.3%; in the assay on SNB-19 CNS, 101%; in the assay with U251 CNS it was 63.6%; in the assay with PC-3 prostate, 56.2%. The growth in the assay with SK-MEL-5 melanoma was 79.3%; in the assay on UACC-62 melanoma it was 7.35% (active); in the assay with LOX IMVI melanoma it was 6.74% (active); in the assay with SK-MEL-28 melanoma it was 84.4%; with SK-MEL-2 melanoma, 17.8%; with EKVX NSCLC it was 27.9%. Also, the growth in the assay on SN12C renal is 43.6%; in the assay on UO-31 renal it was 16.9%; in the assay with TK-10 renal, 38.5%; with ACHN renal, 72.7%; in the assay on CAKI-1 renal, 38.4%; in the assay on A498 renal, 43.6%. In addition, the results for the growth in the assay with CCRF-CEM leukemia and in the assay with MOLT-4 leukemia were 13.5% and 11.3%, respectively.
As to `COc1ccc2c(c1)CC[C@@H]1[C@@H]2CC[C@]2(C)[C@@H](O)C(=O)C[C@@H]12`, the growth was 114% in the assay with HCT-15 colon; 105% in the assay with HT29 colon; 97.2% in the assay on SNB-75 CNS; 102% with SNB-19 CNS; 102% in the assay with U251 CNS; 95.1% with PC-3 prostate. Besides, the growth in the assay on SK-MEL-5 melanoma was 107%; in the assay on UACC-62 melanoma, 94.5%; with LOX IMVI melanoma it was 94%; in the assay with SK-MEL-28 melanoma it was 113%; in the assay with SK-MEL-2 melanoma, 107%; in the assay with EKVX NSCLC, 102%. In addition, the growth with SN12C renal was 96.1%; in the assay with UO-31 renal it was 85.2%; in the assay with TK-10 renal it was 109%; in the assay with ACHN renal it was 94.9%; in the assay on CAKI-1 renal, 97.4%; with A498 renal, 95.7%. Moreover, the growth was 91.8% in the assay with CCRF-CEM leukemia and 90.8% in the assay on MOLT-4 leukemia.
